# Compound activity as filed in PubChem.
# Sampled rows, rich in hits. Any-hit rate of the full collection: about 0.83%.
# SRC3 inh: inhibits human SRC3 coactivator | Q9Y6Q9 | HEK293 GAL4-SRC3 luciferase reporter, luminescence | inhibition, % at 3.6 µM | 360,000 compounds, 0.17% hits | AID 588352;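 active = inhibition above a per-campaign cutoff, the mean of all compounds plus 3 SD, cut at about 60% in these data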;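 note: 0% = DMSO-treated cells and 100% = gossypol-treated cells at 36 µM; higher means less SRC3-driven luciferase light from the GAL4 reporter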
# NCOA2 inhibitor: inhibits human steroid receptor coactivator 2 | Q15596 | AID 651957 | inhibition, % at 9 µM | HEK293 GAL4-SRC2 luciferase reporter, luminescence | 370,000 compounds, 0.17% hits;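 active = inhibition above the mean inhibition of all tested compounds plus 3 SD, set per campaign, cut at about 52% in these data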;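 note: 0% = DMSO treated cells and 100% = cells given Gossypol at 36 µM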
# NR2F2 inh: inhibitors of human COUP-TFII (NR2F2) | inhibition, % at 8.6 µM | HEK293T NGFI-A luciferase reporter, luminescence | 370,000 compounds, 0.7% hits | AID 686940;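 active = inhibition above a per-plate cutoff, mean inhibition of test wells between control levels plus 3 SD, cut at about 38% in these data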;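 note: cells cotransfected with COUP-TFII expression vector driving the NGFI-A reporter; 0% = median of COUP-TF2 test wells and 100% = reporter-only cells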
# NR5A2 inv ag: suppresses constitutive activity of human LRH-1; O00482; HEK293T StAR-luciferase reporter, LRH-1 transfected, 24 h; inhibition, % at 3.6 µM; 360,000 compounds, 0.13% hits; AID 602396;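 active = inhibition above the mean inhibition of all tested compounds plus 3 SD, cut at about 73% in these data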;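 note: 0% = DMSO wells and 100% = reporter-only cells lacking LRH-1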
# NCOA1 inh: inhibits human SRC1 coactivator | HEK293 GAL4-SRC1 luciferase reporter, luminescence | inhibition, % at 3.6 µM | 360,000 compounds, 0.12% hits;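 active = inhibition above the campaign mean plus 3 SD, with each screening campaign given its own cutoff, cut at about 60% in these data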;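 note: 0% = DMSO treated cells and 100% = gossypol at 36 µM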
# Target sequence (Q15788 whole entry, looked up, the tested form may be a part): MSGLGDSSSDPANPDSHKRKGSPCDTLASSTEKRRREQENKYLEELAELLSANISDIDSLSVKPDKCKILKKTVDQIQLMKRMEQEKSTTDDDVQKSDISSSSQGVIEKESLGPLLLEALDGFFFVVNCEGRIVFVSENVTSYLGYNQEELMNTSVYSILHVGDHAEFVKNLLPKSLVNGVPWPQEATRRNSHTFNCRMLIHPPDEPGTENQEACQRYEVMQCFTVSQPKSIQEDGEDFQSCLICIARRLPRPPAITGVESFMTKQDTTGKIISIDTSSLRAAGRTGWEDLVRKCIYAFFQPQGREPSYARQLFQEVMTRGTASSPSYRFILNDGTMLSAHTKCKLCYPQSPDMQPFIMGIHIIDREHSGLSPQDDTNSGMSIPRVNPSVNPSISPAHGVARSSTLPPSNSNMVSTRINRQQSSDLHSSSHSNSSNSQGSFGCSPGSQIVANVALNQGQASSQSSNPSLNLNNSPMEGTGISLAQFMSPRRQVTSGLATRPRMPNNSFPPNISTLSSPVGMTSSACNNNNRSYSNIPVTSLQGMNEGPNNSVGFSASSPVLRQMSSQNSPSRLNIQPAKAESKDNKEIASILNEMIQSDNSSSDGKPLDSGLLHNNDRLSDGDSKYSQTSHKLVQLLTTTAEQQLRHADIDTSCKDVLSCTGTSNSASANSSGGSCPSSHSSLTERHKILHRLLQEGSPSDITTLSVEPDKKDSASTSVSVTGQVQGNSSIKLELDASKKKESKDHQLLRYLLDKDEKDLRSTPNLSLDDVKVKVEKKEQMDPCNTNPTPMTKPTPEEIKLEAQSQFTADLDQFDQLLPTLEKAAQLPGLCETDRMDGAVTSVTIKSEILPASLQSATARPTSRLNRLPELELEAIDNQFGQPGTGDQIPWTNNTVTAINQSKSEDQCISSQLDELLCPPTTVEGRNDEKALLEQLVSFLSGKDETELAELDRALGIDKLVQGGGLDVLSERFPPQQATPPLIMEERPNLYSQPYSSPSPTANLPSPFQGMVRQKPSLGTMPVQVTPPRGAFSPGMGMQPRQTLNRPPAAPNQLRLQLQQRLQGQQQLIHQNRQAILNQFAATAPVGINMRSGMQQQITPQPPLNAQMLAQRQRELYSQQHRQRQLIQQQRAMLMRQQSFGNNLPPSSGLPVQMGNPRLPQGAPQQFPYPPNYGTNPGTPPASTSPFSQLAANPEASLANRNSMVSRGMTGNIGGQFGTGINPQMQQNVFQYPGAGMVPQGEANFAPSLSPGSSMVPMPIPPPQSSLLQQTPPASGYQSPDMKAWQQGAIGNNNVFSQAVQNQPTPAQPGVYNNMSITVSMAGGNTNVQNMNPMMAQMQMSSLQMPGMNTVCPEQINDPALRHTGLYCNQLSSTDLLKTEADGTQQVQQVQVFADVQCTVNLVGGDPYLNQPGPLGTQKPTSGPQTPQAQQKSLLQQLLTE
# Gal4-VP16 ctr: inhibits VP16 reporter, flagging COUP-TFII antagonist hits | shares compounds with NR2F2 inh | HEK293 Gal4-VP16 luciferase reporter, luminescence | inhibition, % at 8.5 µM | 2,500 compounds, 25% hits | AID 687007; in the data active = inhibition above about 13%
# COUP-TFII conf: confirmation of human COUP-TFII (NR2F2) inhibitors; shares compounds with NR2F2 inh; HEK293 NGFI-A luciferase reporter, luminescence; inhibition, % at 8.5 µM; 2,500 compounds, 45% hits;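 active = mean inhibition over three repeats above a set limit taken from the earlier primary screen, cut at about 38% in these data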;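 note: 100% = cells given the luciferase reporter alone without the COUP-TF2 vector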
# * hit, by the source's call; . = no result shown; ! = a repeat was not active.
SMILES,SRC3 inh,NCOA2 inhibitor,NR2F2 inh,NR5A2 inv ag,NCOA1 inh,Gal4-VP16 ctr,COUP-TFII conf
O=C(Nc1ccccc1O)c1ccc(NS(=O)(=O)c2cccc3cccnc23)cc1,-20,-213,40*,-8,-29,-43,38*
COc1cc(CNc2ncnc3c2[nH]c2ccc(C)cc23)cc(OC)c1,16,5,33,11,15,.,.
CCOC(=O)Oc1c(OC)cc(C(=O)O[C@@H]2C[C@@H]3CN4CCc5c([nH]c6cc(OC)ccc56)[C@H]4C[C@@H]3[C@H](C(=O)OC)[C@H]2OC)cc1OC,18,6,50*,-5,16,-12,43*
COc1ccccc1N(C)S(=O)(=O)c1ccc(C(=O)Nc2cccc(S(=O)(=O)N3CCOCC3)c2)cc1,25,24,50*,13,6,4,26
COC(=O)[C@H](C(C)C)N(CCc1cn(Cc2ccc(C)cc2)nn1)S(=O)(=O)c1ccc(F)cc1Br,.,20,8,.,.,.,.
O=C(OCCN1C(=O)c2cccc3c(N4CCOCC4)ccc(c23)C1=O)c1ccccc1Cl,22,25,66*,8,15,-4,23
O=C(Nc1ccccc1C(=O)O)c1cc(S(=O)(=O)N2CCCCC2)c(Cl)cc1Cl,-2,1,40*,-3,-21,-11,19
COc1ccc(-c2nc(N3CCCCCC3)sc2C(=O)c2ccccc2)cc1,6,-35,58*,-4,-9,-11,-2
CCOc1ccc(-n2c(SC/C=C/c3ccccc3)nnc2-c2cccs2)cc1,.,-23,-6,.,.,.,.
C(C#CCCCCCCCCC[n+]1ccccc1)#CCCCCCCCCC[n+]1ccccc1,65*!,-9,65*,85*,38,16*,36
O=C(NCc1ccccc1)[C@]1(C(F)(F)F)C[C@H](CCc2ccccc2)CCCO1,8,-6,-3,-30,-22,.,.
Cc1nc2cc(N3CCN(C)CC3)c(NC(=O)Cc3ccccc3)cc2c(=O)n1Cc1ccccc1,45,46,49*,21,29,-1,15
COc1ccccc1NC(=O)c1cccc(S(=O)(=O)N2CCN(c3ccccc3)CC2)c1,-43,16,42*,5,5,-5,6
Cc1cc(-c2n[nH]c(=S)n2N=Cc2cccc(Oc3ccccc3)c2)n[nH]1,.,-10,-6,.,.,.,.
COc1ccc(-c2ccc(C(=O)NCc3ccc(F)c(F)c3)c3occc23)c(C)c1,1,3,16,18,5,.,.
COCCCNC(=O)c1ccc(Cn2c(=O)c3ccccc3n(Cc3ccc([N+](=O)[O-])cc3)c2=O)cc1,.,10,-5,.,.,.,.
O=C(CSc1nc2ccccc2nc1N1CCCC1)N1CCN(c2cccc(C(F)(F)F)c2)CC1,.,11,-3,.,.,.,.
Cc1cccc(Nc2nc(-c3c(C)nc4ccccn34)cs2)c1,37,8,53*,18,11,-6,44*
CCOc1ccc(OCc2ccc(C(=O)NN=Cc3ccc[nH]3)cc2)cc1,53,-28,73*,86*,-5,-4,71*
CC(C)(C)OC(=O)NCCCCCc1cn([C@@H](CO)C(=O)NCCCCCCCCCCC(=O)N2CCN(C(=O)OC(C)(C)C)CC2)nn1,72*,54*,69*,48,53,-6,79*
Cc1c(C(=O)NCc2ccc(Cl)c(Cl)c2)sc(=O)n1Cc1ccc(C(=O)N(C)C)cc1,22,-5,50*,32,-4,1,4
CCN=C1NN=C(c2cc(C)n(Cc3ccco3)c2C)CS1,62*,71*,73*,30,51,21*,92*
CCc1ccc(CN2CCN(C(=O)c3cccc(OC)c3OC)CC2)cc1,10,13,54*,23,22,-6,40*
COCCC(=O)Nc1ccc2c(c1)CN(C(=O)CSC)CC2,18,11,-16,6,-4,.,.
COc1ccc(-n2c(SCC(=O)Nc3ccc4c(c3)OCCO4)nnc2-c2ccccc2)cc1,.,0,10,.,.,.,.
SMILES,SRC3 inh,NCOA2 inhibitor,NR2F2 inh,NR5A2 inv ag,NCOA1 inh,Gal4-VP16 ctr,COUP-TFII conf
O=C(Nc1ccc(Oc2ccccc2)cc1)c1csc([C@@H]2C[C@H](O)[C@@H](CO)O2)n1,-1,-6,52*,24,9,-17,27
COc1ccc(S[C@]2(C(=O)N3CCN(c4ncccn4)CC3)CC(=O)N[C@@H]2c2ccc(OC)cc2)cc1,.,14,5,.,.,.,.
CCN(CC)C(=O)CC[C@H]1CC[C@]2(CCCN(S(C)(=O)=O)C2)O1,.,-18,2,.,.,.,.
COc1cccc(OCCn2cc(C(C)=O)c3ccccc32)c1,26,25,49*,14,26,4,43*
CSc1ccccc1NC(=O)c1ccc(CN2CCOCC2)cc1,-9,14,-8,-42,-31,.,.
Cc1ccc2nc(-c3ccc4c(c3)OCCO4)cn2c1,39,70*,77*,10,37,54*,71*
O=C(N/N=C\c1ccc(-c2ccc([N+](=O)[O-])cc2)o1)c1ccc2c(c1)OCO2,-5,1,1,10,-25,.,.
CN1CCC(N[C@@H](Cc2c[nH]c3ccccc23)C(=O)NCCCc2ccccc2)(C(=O)NCCc2c[nH]c3ccccc23)CC1,.,.,-3,.,.,.,.
COc1ccc(CNC(=O)O[C@H]2CC[C@@]34CCCN3C(=O)CCC[C@H]4[C@H]2C)cc1OC,.,.,3,.,.,.,.
CC(=O)c1cn(CC(=O)Nc2ccccc2)c2ccccc12,19,17,47*,41,17,-6,19
Fc1ccc(-n2nnnc2-c2cnc(-c3cccs3)nc2C(F)(F)F)cc1,26,28,53*,5,30,9,38*
CC(C)(C)n1ncc2c(=O)n(CC(=O)OCc3ccccc3)cnc21,60,33,61*,10,42,59*,80*
O=C(Nc1nc(-c2ccc(F)cc2)cs1)C1CCN(C(=O)c2ccc(F)cc2)CC1,2,30,58*,1,3,4,46*
COC(=O)C1=C(C)N(C)C(=NCc2ccccc2)NC1c1ccc(F)cc1 (stereo unspecified),.,1,-5,.,.,.,.
Cc1c(C(C)C)c(=O)n(-c2ccc(S(=O)(=O)NCc3ccccc3)cc2)n1C,-5,14,63*,43,25,8,53*
COC(=O)[C@]12C[C@H](CC(=O)N3CCCC3)C(=O)N(Cc3ccco3)C1=C[C@H](COCc1ccccc1)O[C@@H]2C,.,-5,5,.,.,.,.
c1ccc(Nc2ncnc3sccc23)cc1,-3,-31,-4,-2,-30,.,.
CC(C)(C)c1ccc(-n2ncc3c2CCCC3NC(=O)CCC2=NNC(=O)CC2)cc1 (stereo unspecified),19,24,39*,32,4,-12,-1
